Our source for the enrichment ratio values is a collection of fitness landscapes (doi:10.1126/science.1257360).

B1: PhoQ; a variant is named by its letters at X, in order, P23837 (parent)
chain: MKKLLRLFFPLSLRVRFLLATAAVVLVLSLAYGMVALIGYSVSFDKTTFRLLRGESNLFYTLAKWENNKLHVELPENIDKQSPTMTLIYDENGQLLWAQRDVPWLMKMIQPDWLKSNGFHEIEADVNDTSLLLSGDHSIQQQLQEVREDDDDAEMTHSVAVNVYPATSRMPKLTIVVVDTIPVELKSSYMVWSWFIYVLSANLLLVIPLLWVAAWWSLRPIEALAKEVRELEEHNRELLNPATTRELTSLVRNLNRLLKSERERYDKYRTTLTDLTHSLKTPLXXLQXXLRSLRSEKMSVSDAEPVMLEQISRISQQIGYYLHRASMRGGTLLSRELHPVAPLLDNLTSALNKVYQRKGVNISLDISPEISFVGEQNDFVEVMGNVLDNACKYCLEFVEISARQTDEHLYIVVEDDGPGIPLSKREVIFDRGQRVDTLRPGQGVGLAVAREITEQYEGKIVAGESMLGGARMEVIFGRQHSAPKDE

Over roughly 140,000 sequences, “enrichment ratio after two sorts for PhoP signalling” has its median near 0; the highest 2% begin near 11. The sample as a whole holds a higher share of the highest values than the screen did.

This experiment covers variants of B1. Briefly: enrichment ratio after two sorts for PhoP signalling (ratio (wild type AVST 3.29)); higher = more functional. As to conditions: with PhoP (E. coli).
With NMAQ, the enrichment ratio was at most 0.25.
On to HQSV, for which the enrichment ratio was at most 0.25.
In the case of LFRC, the enrichment ratio was at most 0.25.
Take PWKY: the enrichment ratio is at most 0.25.
With DPKV, the enrichment ratio is at most 0.25.
In the case of TIQF, the enrichment ratio is 9.01.
With SQIN, the enrichment ratio stood at 12.8.
Under SAIN stands 11.8; under SCIN, 0.637; under NAIN, at most 0.25.
Under SGIN stands 11.4.
Regarding SRIN, the enrichment ratio is at most 0.25.
Take TGIN: the enrichment ratio is at most 0.25.
As for KAIN, the enrichment ratio was at most 0.25.
Regarding EQIN, the enrichment ratio was at most 0.25.
Regarding VAML, the enrichment ratio turned out to be 7.99.
KNIR: the enrichment ratio was at most 0.25.
For SWRM the value was at most 0.25.
As to TMWP, the enrichment ratio is at most 0.25.
As for SLWP, the enrichment ratio is at most 0.25.
With DKCH, the enrichment ratio was at most 0.25.
As to VWNG, the enrichment ratio was at most 0.25.
TGSY: the enrichment ratio stood at 15.9.
Under RGSY stands at most 0.25; under AISY, 5.51.
For AKSY the value was 2.91; for AQSY, 12.7.
Regarding ADSY, the enrichment ratio is at most 0.25.
Under GGSY stands at most 0.25.
AHSY: the enrichment ratio is at most 0.25.
As to AGSY, the enrichment ratio was determined as 14.7.
With DTDV, the enrichment ratio was at most 0.25.
Consider WMKH, for which the enrichment ratio was at most 0.25.
Turning to MNKP, the enrichment ratio was at most 0.25.
Under RIYR stands at most 0.25; under FFTK, at most 0.25.
Consider WFGI, for which the enrichment ratio was at most 0.25.
With HTNW, the enrichment ratio is at most 0.25.
On to KLTI, for which the enrichment ratio is at most 0.25.
Consider MSGV, for which the enrichment ratio worked out at 13.8.
For the variant MSHF, the enrichment ratio was 2.07.
As to KAGV, the enrichment ratio is at most 0.25.
For MSHV the value was 17.4; for KSGV, at most 0.25; for MRHV, at most 0.25.
SEQA: the enrichment ratio is at most 0.25.
GVVG: the enrichment ratio was at most 0.25.
For LEYW the value was at most 0.25.
For the variant RSAR, the enrichment ratio is at most 0.25.
As to EASM, the enrichment ratio was at most 0.25.
Take FIMQ: the enrichment ratio was at most 0.25.
Turning to FQLQ, the enrichment ratio is 17.7.
NSLQ: the enrichment ratio was 0.291.
In the case of MPLQ, the enrichment ratio was at most 0.25.
For FALQ, the enrichment ratio was 7.48.
On to FPLQ, for which the enrichment ratio is at most 0.25.
Take FILQ: the enrichment ratio was 11.5.
On to WILQ, for which the enrichment ratio was at most 0.25.
Under FITA stands at most 0.25.
Consider MALQ, for which the enrichment ratio was 13.1.
Under FDLQ stands at most 0.25; under TSLQ, 16.4; under TPCV, at most 0.25.
Under HIPN stands at most 0.25; under WRHY, at most 0.25; under GDYV, at most 0.25.
Consider LQVN, for which the enrichment ratio was at most 0.25.
Consider DQMY, for which the enrichment ratio was at most 0.25.
As for VHFI, the enrichment ratio was at most 0.25.
Take FDRQ: the enrichment ratio is at most 0.25.
With LRHY, the enrichment ratio is at most 0.25.
On to FSLQ, for which the enrichment ratio was found to be 11.8.
Take FCLQ: the enrichment ratio was 6.86.
Regarding KSLQ, the enrichment ratio is at most 0.25.
LNSK: the enrichment ratio was at most 0.25.
Under TCIM stands 0.447.
As for TCGM, the enrichment ratio amounted to 15.3.
In the case of FCTM, the enrichment ratio is at most 0.25.
With VECM, the enrichment ratio stood at 0.698.
On to TCYA, for which the enrichment ratio is 1.75.
For the variant QECM, the enrichment ratio is at most 0.25.
As to TCCM, the enrichment ratio is 20.
Under TCYM stands 12.1; under TCWM, at most 0.25; under TCNM, 1.24.
TCTM: the enrichment ratio amounted to 21.1.
Turning to TCYN, the enrichment ratio amounted to 3.25.
Take IMKY: the enrichment ratio was at most 0.25.
Turning to VMEY, the enrichment ratio was at most 0.25.
In the case of TYKQ, the enrichment ratio was at most 0.25.
Turning to IGCI, the enrichment ratio is at most 0.25.
As for THAC, the enrichment ratio was 6.19.
Under SQFC stands at most 0.25; under WRVD, at most 0.25.
As to ISHC, the enrichment ratio was at most 0.25.
YTMN: the enrichment ratio was at most 0.25.
Turning to EMDR, the enrichment ratio is at most 0.25.
For the variant DSWL, the enrichment ratio is at most 0.25.
On to RECW, for which the enrichment ratio is at most 0.25.
For FMGG the value was at most 0.25.
For EQVK the value was at most 0.25; for VECQ, 8.23.
For the variant TCKQ, the enrichment ratio is at most 0.25.
For the variant TCCK, the enrichment ratio came to 21.6.
For TCCI the value was 7.17; for TCCQ, 12.5.
With VECK, the enrichment ratio was at most 0.25.
For TDEN the value was at most 0.25; for QTMG, at most 0.25; for DPLR, at most 0.25.
Consider SCTS, for which the enrichment ratio is 14.9.
As to SCTD, the enrichment ratio is at most 0.25.
Take SCTC: the enrichment ratio stood at 7.94.
Take SCTA: the enrichment ratio is 12.7.
For SCTH the value was 9.21.
Consider SCTK, for which the enrichment ratio was found to be 7.2.
For LRRQ, the enrichment ratio was at most 0.25.
As for NIGG, the enrichment ratio was at most 0.25.
LVAY: the enrichment ratio was at most 0.25.
Consider HFFS, for which the enrichment ratio is at most 0.25.
Regarding PHFW, the enrichment ratio was at most 0.25.
For MCAF, the enrichment ratio was 32.1.
For MAAF, the enrichment ratio was at most 0.25.
Take KCAF: the enrichment ratio was at most 0.25.
Consider SCAF, for which the enrichment ratio turned out to be 16.3.
For STAF, the enrichment ratio was 7.65.
Regarding MIAF, the enrichment ratio was determined as 14.
Take KMAF: the enrichment ratio is at most 0.25.
For the variant MKAF, the enrichment ratio is at most 0.25.
As for MMAF, the enrichment ratio came out at 13.
Consider WIAF, for which the enrichment ratio is at most 0.25.
On to MSAF, for which the enrichment ratio came to 3.4.
For SRAF the value was at most 0.25; for LHIP, at most 0.25; for RPYE, at most 0.25.
Consider AWSD, for which the enrichment ratio was at most 0.25.
With WEIC, the enrichment ratio was at most 0.25.
For FTRG the value was at most 0.25; for AQMD, at most 0.25.
In the case of LIFC, the enrichment ratio was at most 0.25.
As to PKNW, the enrichment ratio was at most 0.25.
For FRIG, the enrichment ratio was at most 0.25.
LEYC: the enrichment ratio came to 4.32.
WRGG: the enrichment ratio was at most 0.25.
In the case of TYCA, the enrichment ratio came to 12.1.
For TYHG, the enrichment ratio is at most 0.25.
For the variant TYVG, the enrichment ratio is 0.756.
Take TYCI: the enrichment ratio was at most 0.25.
In the case of TYCE, the enrichment ratio was at most 0.25.
Turning to TYMG, the enrichment ratio worked out at 14.3.
Turning to FWCS, the enrichment ratio is 1.37.
On to HQAE, for which the enrichment ratio was at most 0.25.
For the variant APEP, the enrichment ratio was at most 0.25.
